High-throughput results from PubChem BioAssay.
TDP1 block: blocks human tyrosyl-DNA phosphodiesterase 1. recombinant TDP1, AlphaScreen DNA substrate cleavage. Potency, µM (series often up to 130 µM), inactives show at the top dose activity change, negative = inhibition, actives largely listed as inhibitors. actives 0.28% (n = 350,000); also: nearly all actives have a fitted effect of over 40% in size
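Enzyme-compound mixtures sat 15 min at room temperature, followed by a 5 min reaction with 15 nM final substrate and 10 min with AlphaScreen beads. Recombinant human Tdp1 was used at 1 nM final.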
KDM4E inh: inhibitors of human JMJD2E histone demethylase. B2RXH2. JMJD2E catalytic domain, FDH-coupled NADH fluorescence (FDH is formaldehyde dehydrogenase). Potency, µM (highest dose often 57.1 µM), for inactives: top-dose activity change, negative = inhibition, usual class: inhibitors. actives 1.6% (n = 230,000); active = well fitted inhibition curve with a large enough effect, not every such curve was filed as active; inconclusive = small, poorly fitted or top-dose-only effect, or another doubt; inactive = no such curve, though single readings can be large or run the other way;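 also: 0% = wells with enzyme and -100% = buffer wells without enzyme; nearly all actives have a fitted effect of over 50% in size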
APE1 inh: APE1 (human) endonuclease inhibition | P27695 | recombinant APE1, TAMRA/BHQ-2 abasic DNA cleavage fluorescence | actives 0.35% (n = 350,000) | Potency, µM (doses to about 65.8 µM), inactives show top-dose activity change, negative = inhibition, most hits filed as inhibitors | AID 2517;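 also: plate controls were vehicle for no effect and reference inhibitor for full effect; nearly all actives have a fitted effect of over 55% in size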
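Endonuclease cleavage of a quenched abasic-site DNA duplex (50 nM) by APE1 (0.75 nM) was tracked by TAMRA dequenching. Compounds were preincubated with enzyme 15 min at room temperature; data normalized to buffer-only and DMSO wells plus NSC13755 control.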
L3MBTL1 block: inhibitors of human L3MBTL1; AlphaScreen L3MBTL1–H3K9me1 peptide binding; Potency, µM (series often up to 57.1 µM), inactives show top-dose activity, negative = inhibition, hits mostly inhibitors; actives 0.66% (n = 230,000); AID 485360; also: nearly all actives have a fitted effect of over 60% in size
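First, the protein-peptide complex forms for 30 min at room temperature (L3MBTL1 50 nM, biotinylated H3K9me1 peptide 75 nM). Next, compounds are pin-transferred and incubated 30 min. Finally, AlphaScreen beads are added and read after 30 min.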
RECQ1 inh: RECQ1 (human) helicase inhibition; P46063; Potency, µM (titrated, usually from 57.3 µM), for inactives: at the highest dose activity, negative = inhibition, most hits filed as inhibitors; RECQ1 DNA unwinding, red fluorescence kinetic read; actives 0.54% (n = 240,000);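 also: plate controls were vehicle for no effect and no enzyme for full effect; nearly all actives have a fitted effect of over 30% in size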
Target sequence (P46063 whole entry, looked up): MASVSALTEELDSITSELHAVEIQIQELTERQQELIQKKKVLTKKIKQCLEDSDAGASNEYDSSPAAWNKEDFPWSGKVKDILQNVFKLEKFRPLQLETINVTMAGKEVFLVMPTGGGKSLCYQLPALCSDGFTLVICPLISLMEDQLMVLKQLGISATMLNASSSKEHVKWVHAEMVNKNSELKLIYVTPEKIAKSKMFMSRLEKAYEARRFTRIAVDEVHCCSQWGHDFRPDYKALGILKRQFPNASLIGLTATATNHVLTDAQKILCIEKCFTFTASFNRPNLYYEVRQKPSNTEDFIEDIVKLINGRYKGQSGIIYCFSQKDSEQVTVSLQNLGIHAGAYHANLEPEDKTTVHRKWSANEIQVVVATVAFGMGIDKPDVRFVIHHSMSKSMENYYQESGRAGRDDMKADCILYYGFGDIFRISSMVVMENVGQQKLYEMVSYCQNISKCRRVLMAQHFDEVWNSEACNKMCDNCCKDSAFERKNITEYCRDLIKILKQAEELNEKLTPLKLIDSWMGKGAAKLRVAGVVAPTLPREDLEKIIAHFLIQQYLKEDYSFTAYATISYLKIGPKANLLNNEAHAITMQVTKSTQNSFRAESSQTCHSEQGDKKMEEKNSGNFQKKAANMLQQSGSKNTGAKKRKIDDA
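50 nM RECQ1T1 preincubated 15 min with compound in Tris pH 8.0 buffer with MgCl2, DTT, Tween-20 and 2.5 ug/ml poly(dI-dC); started with 200 nM TAMRA/BHQ-2 forked duplex and 2 mM ATP. Unwinding read as fluorescence (525/598 nm), two reads 2 h apart.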
BLM inh: blocks DNA unwinding by human BLM helicase | P54132 | recombinant BLM DNA unwinding, fluorescence dequenching | Potency, µM (doses to about 56.1 µM), for the others: top-dose activity change, negative = inhibition, actives largely listed as inhibitors | actives 0.2% (n = 350,000) | AID 2528;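 also: plate controls were vehicle for no effect and no enzyme for full effect; nearly all actives have a fitted effect of over 35% in size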
* = called active by the depositor; i = inactive; u = inconclusive; x = no result given; ! = repeats disagree; [ ] = another dose, or the depositor's remark. The sample as a whole holds a higher share of hits than the screen did. Unless noted, calls follow the shape of the dose curve; as a rule, active = well fitted curve in the direction sought with a large enough effect; inconclusive = small, poorly fitted or top-dose-only effect, or another doubt; inactive = no such curve, though single readings can be large; an effect the other way counts as inactive or inconclusive. Unless noted, % is scaled to controls: 0 for no effect and ±100 for the full control effect; potency is read from the fitted curve at half-maximal effect.

SMILES	TDP1 block	KDM4E inh	APE1 inh	L3MBTL1 block	RECQ1 inh	BLM inh
O=C(/C=C/c1ccc(O)c(O)c1)c1ccc(S(=O)(=O)N2CCCCCC2)cc1	9%	28µM*	u	u	-10%	-24%
COc1cccc(C2c3c(ncn(-c4ccccc4C(C)(C)C)c3=N)Oc3ccc4ccccc4c32)c1 (stereo not given)	4%	x	x	x	x	x
COc1ccc(Cn2c(O)c(/C=N/NC(=O)c3cccnc3)c3ccccc3c2=O)cc1	11%	28µM*	-13%	-31%	-1%	-25%
COc1ccc(OC)c(NC(=O)CSc2ccnc(=O)[nH]2)c1	-3%	x	x	x	x	2%
O=C(CCN1CCOCC1)N/N=C/c1cc(Br)cc(Br)c1O	2%	28µM*	-14%	-15%	-3%	-6%
Oc1ccc(NCc2ccccc2F)c2cccnc12	4%	x	x	x	x	x
CC1=NN(c2ccc(C(=O)O)cc2)C(=O)/C1=C/c1ccc(-c2ccccc2F)o1	x	x	-2%	x	x	1%
CC1(C)OC(c2ccccc2)=C/C(=C\C=N\NC(=O)c2ccncc2)O1	13%	22µM*	u	-29%	-22%	-7%
O=C(O)c1ccc(CSc2nnc(-c3cccc(S(=O)(=O)NC4CCCC4)c3)n2-c2ccc(F)cc2)cc1	x	x	61%	x	x	x
Cc1nc2c(C(=O)O)cnn2c(C)c1Cc1ccccc1	8%	x	x	x	x	2%
Cc1ccc(NS(=O)(=O)c2cc3c(cc2-c2ccsc2)NC(=O)CO3)cc1C	0%	x	x	x	x	x
O=C(Nc1nc2ccccc2n1CCN1CCOCC1)c1cn(-c2ccccc2)nc1-c1ccccc1	12%	25µM*	-6%	-18%	-14%	-8%
CCN1C(=O)CS/C1=N\S(=O)(=O)c1ccccc1	0%	10%	-1%	2%	-8%	-4%
O=C(CN1C(=O)C2CCCN2c2ncc(Cl)cc21)NCc1ccc2c(c1)OCO2 (stereo not given)	4%	14µM*	-1%	17%	-18%	2%
O=C(/C=C/c1ccc(Br)o1)OCc1nc2ccsc2c(=O)[nH]1	x	x	u	3.2µM*	x	x
COc1cccc(C2c3c(ncn(Cc4cccs4)c3=N)Oc3ccc4ccccc4c32)c1 (stereo not given)	5%	x	x	x	x	x
C=CCN1C=C2C(=O)C(C)(OC(=O)CCC(=O)OC)C(=O)C(Br)=C2C=C1c1ccc(OC)cc1 (stereo not given)	1%[12.3 µM]	7.9µM*	0%[12.4 µM]	x	0%[11.5 µM]	-19%[12.4 µM]
N#Cc1ccc(NC(=O)Cn2c3[n+](c4ccc(C(F)(F)F)cc42)CCCCC3)cc1	0%	25µM*	24%	-3%[11.4 µM]	i	-1%
Cc1ccc(NC2=C/C(=N/S(=O)(=O)c3cccs3)c3ccccc3C2=O)cc1C	5%	8%	-3%	-11%	0%	-5%
COc1cccc(Cn2cnc3c(cnn3C(C)(C)C)c2=O)c1	x	x	-6%	x	x	x
Cc1cc2oc(=O)cc(-c3cc4ccccc4o3)c2cc1O	x	x	-12%	x	x	-19%
CC(C)CC1NC(=O)C(CCCN)NC(=O)C(C(C)C)NC(=O)C2CCCN2C(=O)C(Cc2ccccc2)NC(=O)C(CC(C)C)NC(=O)C(CCCN)NC(=O)C(C(C)C)NC(=O)C2CCCN2C(=O)C(Cc2ccccc2)NC1=O (stereo not given)	8%	25µM*	x	x	i	-6%
C/C=C/C(=O)C[C@H]1CC[C@@H](C)[C@@H](CCO)O1	2%	-4%	-2%	x	-3%	0%
C(=C\c1ccco1)/C=N/n1cnnc1	x	14µM*	u	u	-11%	1%
COc1ccc(S(=O)(=O)Nc2ccc(O)c3ccccc23)cc1	4%	2%	3%	28µM*	-3%	0%
SMILES	TDP1 block	KDM4E inh	APE1 inh	L3MBTL1 block	RECQ1 inh	BLM inh
O=C(N/N=C/c1sc(=O)n(Cc2ccc(Br)cc2)c1Cl)c1ccco1	40µM*	x	u	x	x	-20%
CCOC(=O)c1oc2c(O)c(O)ccc2c(=O)c1-c1nncn1-c1ccccc1	4%	7.9µM*	-11%	u	11%	1%
COc1cccc(NS(=O)(=O)c2cc3c(cc2C)N(C(C)=O)CCO3)c1	x	x	35%	-1%	x	0%
CN=c1scc(-c2ccc(F)cc2)n1/N=C/c1ccc(O)c(O)c1	11%	28µM*	u	x	u	-16%
CC1=CC(C)(C)N2C(=O)C(=Nc3ccc(O)cc3)c3cccc1c32	7%	13µM*	u	11µM*	-29%	32µM*
O=C(O)C(Cc1ccccc1)N1C(=O)/C(=C/C=C/c2ccco2)SC1=S (stereo not given)	x	7.9µM*	1.6µM*	1.3µM*	2.8µM*	22µM*
N#Cc1nc(-c2ccc(OCc3ccccc3Cl)cc2)oc1NCCCn1ccnc1	5%	3.2µM*	-3%	x	-1%	-10%
CC(C)Oc1ccccc1/C=N/Nc1ccccc1[N+](=O)[O-]	12%	3%	-7%	11µM*	i	-4%
O=S(=O)(O)c1ccc(O)cc1	0%	x	x	x	x	-11%
CCCN(CCC)C(=O)c1c[nH]c2ccc(S(=O)(=O)N(C)c3ccc(Cl)cc3)cc2c1=O	0%	x	x	x	x	-2%
Cc1c(C(=O)OCC(C)C)[nH]c2c1C(=O)CC(c1ccco1)C2 (stereo not given)	3%	-14%	u	u	15%	-11%
N#Cc1c(-c2ccc(F)c(Br)c2)no[n+]1[O-]	x	x	5%	x	x	x
CC(C)=C1C(=O)NN(c2cccc(Cl)c2)C1=O	5%	-14%	-1%	-2%	u	1%
Cc1cccc(CSc2nnc(-c3ccco3)o2)c1	3%	-15%	-8%	43%[11.4 µM]	i	2%
CCC(Cn1nnc2ccccc2c1=O)NC(=O)Nc1ccccc1Cl (stereo not given)	2%	x	x	x	x	2%
CC(CC(=O)O)Nc1ccccc1O (stereo not given)	x	20µM*	u	-5%	i	-3%
COc1ccc(C(=O)COC(=O)/C=C/c2ccc(S(=O)(=O)Nc3cccc(S(N)(=O)=O)c3)cc2)cc1	6%	-8%	-3%	-11%	-16%	-8%
CCSc1ncc(/C=N/Nc2ccc(Cl)cc2)n1C	13%	18µM*	1%	-14%	-3%	4%
CNc1ccccc1C(=O)OC	x	22µM*	18%	x	i	0%
CCOc1cc(/C=C2/SC(=S)N(CC3CCCO3)C2=O)ccc1O (stereo not given)	0%	u	-10%	-25%	14µM*	-13%
CC(C)=CCC/C(C)=C/CO/N=C1/C[C@@H](O)[C@@H](O)[C@@H]2[C@@H]3C(=O)N(Cc4ccccc4)C(=O)[C@H]3CC[C@H]12	8%[21 µM]	x	14%[12.4 µM]	x	-8%[11.5 µM]	-5%[12.4 µM]
CCn1c2ccccc2c2cc(CN3CCN(Cc4cc(OC)ccc4O)CC3)ccc21	7%	18µM*	-4%	-28%	-5%	-4%
Cc1oc(C(=O)O)cc1COc1cccc2cccnc12	x	u	u	28µM*	-16%	-2%
COc1cccc(CNS(=O)(=O)c2c(C(=O)N3CCC(C)CC3)c(C)n(C)c2C)c1	4%	x	x	x	x	-1%
CCOC(=O)/C=C/c1cc(F)c(S(=O)(=O)N2CCN(S(=O)(=O)c3ccc4c(c3)OCCO4)CC2)cc1F	1%	x	x	x	x	x
